High-throughput results as filed in PubChem.
DT40 TDP1 CPT = DT40-hTDP1 cell growth loss with CPT; chicken DT40 Tdp1-/-;hTDP1 cells + 20 nM CPT, ATP luminescence, 48 h; Potency, µM (top dose mostly 46.2 µM), without a hit: top-dose activity change, negative = growth inhibition, usual class: inhibitors; actives 12% (n = 420,000); further: potency means the concentration at half of the fitted maximal effect; nearly all actives have a fitted effect of over 55% in size
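Chicken DT40 Tdp1-/- cells stably complemented with human TDP1 were seeded at 400 cells/well in medium containing 20 nM camptothecin, exposed to pin-transferred compounds, and grown at 37 °C for at least 48 hr. Viability was read as ATP luminescence.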
DT40 TDP1 no CPT = qHTS for Inhibitors of human tyrosyl-DNA phosphodiesterase 1 (TDP1): qHTS in cells in absence of CPT; Potency, µM (series often up to 46.2 µM), without a hit: at the top dose activity change, negative = growth inhibition, usual class: inhibitors; actives 15% (n = 420,000); AID 686978, 2013; DT40 Tdp1-/- hTDP1 cells, no CPT, ATP luminescence, 48 h; further: potency means the concentration at half of the fitted maximal effect; nearly all actives have a fitted effect of over 55% in size
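Seeded 400 DT40-hTDP1 cells/well (vehicle DMSO, no 20 nM CPT); pinned compounds; ≥48 hr at 37 °C; CellTiter-Glo luminescence as viability measure.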
HT1080 IDH1KD tx = toxicity to HT-1080 IDH1 knockdown cells (counter line); HT-1080 IDH1 knockdown viability, ATP luminescence, 48 h; Potency, µM (series often up to 46.1 µM), inactives show at the highest dose activity, negative = toxicity, usual class: cytotoxic; actives 2% (n = 360,000); AID 686971;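 further: potency means the concentration at half of the fitted maximal effect; 0% = DMSO wells and -100% = cell-free medium wells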
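Cytotoxicity counter-line: IDH1KD HT-1080, 48 h, CellTiter-Glo. Curves classed by r2, magnitude and activity.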
HT1080-NT tox = kills 2HG-producing HT-1080-NT fibrosarcoma cells; HT-1080-NT fibrosarcoma viability, CellTiter-Glo ATP luminescence, 48 h; Potency, µM (top dose mostly 46.1 µM), inactives show at the top dose activity, negative = less viability, most hits filed as cytotoxic; actives 1.6% (n = 360,000); AID 686970;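 further: NT is the 2HG producing partner of a matched IDH1 knockdown line; potency means the concentration at half of the fitted maximal effect; 0% = DMSO-treated cells and -100% = media-only wells without cells; nearly all actives have a fitted effect of over 55% in size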
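HT-1080-NT fibrosarcoma cells (2HG-overproducing), 750 cells/well in RPMI with 5% FBS, dosed after 2 h and incubated 48 h at 37C. CellTiter-Glo luminescence normalized to DMSO and no-cell wells; concentration-response curves fitted and classed.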
IL1B secr inh = inflammasome signaling inhibition, IL-1 beta readout | THP-1 LPS/ATP IL-1B secretion, AlphaLISA, 16 h; hits give low values | actives 4.7% (n = 360,000) | activity change, % at 57.5 µM; in the data active means activity change below about -50%; inconclusive means mostly about -30% to -49%
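Secreted IL-1B measured by AlphaLISA bead assay after 16 h compound exposure of THP-1 cells; compounds (final up to 57.5 uM) added 1 h before LPS (250 ng/mL) and ATP (1.25 mM) stimulation; lower signal means less secretion.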
* = called active by the depositor; i = inactive; ? = inconclusive; · = no result given; [ ] = another dose, or the depositor's remark. Rows were chosen to be rich in hits. Some 19% of all compounds tested hit in one or more screens of this group. Unless noted, the call rests on the fitted dose curve; in most records, active means well fitted curve in the direction sought with a large enough effect; inconclusive means small, poorly fitted or top-dose-only effect, or another doubt; inactive means no such curve, though single readings can be large; an effect the other way counts as inactive or inconclusive. Unless noted, on the % scale 0 is the no-effect control and ±100 the full control effect.

SMILES	DT40 TDP1 CPT	DT40 TDP1 no CPT	HT1080 IDH1KD tx	HT1080-NT tox	IL1B secr inh
CCOC(=O)[C@]12CCCC=C1N(Cc1ccc3c(c1)OCO3)C(=O)[C@H](CC(=O)NCCC(C)C)C2	?	?	-7%	-11%	-5
O=C(c1ccccc1C(F)(F)F)N1CCOc2c(cc(-c3nc4ccccc4s3)cc2OC2CCOC2)C1 (stereo unspecified)	23%[9.04 µM]	-5%	·	·	·
Cc1cc(C)n(-c2ccc(C(=O)N3CCN(c4ccccn4)CC3)cc2)n1	-26%	-10%	-1%	-3%	33
Cc1cnc(SCc2ccccn2)nc1C1CCCN(C(=O)c2cc3ccccc3oc2=O)C1 (stereo unspecified)	16µM*	21µM*	·	·	·
c1ccc(N(c2ccccc2)c2nc(N3CCCC3)nc(-n3ccnc3)n2)cc1	?	26µM*	?	?	-9
Cc1nnc(N/N=C/c2ccc(-c3ccc(Br)cc3)o2)n1N	?	?	?	?	0
Cc1cccc(OC(C)C(=O)Nc2ccc3c(c2)OCCO3)c1 (stereo unspecified)	26%	-2%	9%	1%	-4
O=C(O)/C=C\C(=O)Nc1ccc(N2CCN(c3ccc(Cl)c(Cl)c3)CC2)cc1	?	?	-4%	-18%	-71*
O=C1N[C@H](Cc2ccccc2)COC(=O)[C@H](Cc2ccc(F)cc2)CC/C=C/C[C@H]1CC(=O)N(CCO)Cc1ccccc1	?	23µM*	-24%	-22%	0
CCOC(=O)c1c(CN2CCNCC2)nc2ccc(Cl)cc2c1-c1ccccc1	4.6µM*	4.6µM*	?	-16%	-64*
CCN(CC)C(=O)[C@H]1C[C@H](CC(=O)NCCCOC)C(=O)N2CCc3c([nH]c4cc(CCC(=O)N(C)C)ccc34)[C@]12C	1%	-9%	6%	2%	-7
COc1ccc(Cl)cc1NC(=S)NC1CCCC1	-12%	-22%	10%	5%	0
C=CCN(c1ccccc1OC)S(=O)(=O)c1cccc(C(=O)NCc2ccco2)c1	0%	17%	-8%	0%	55
CC(=O)Nc1ccc(-c2ccnc3c2CC(C(=O)NCc2ccc(N4CCN(C)CC4)cc2)O3)cc1 (stereo unspecified)	?	?	4%	9%	22
CC1CN(CC(O)COCc2ccc3c(c2)OCO3)CC(C)O1 (stereo unspecified)	?	24%	0%	7%	2
O=C(CNC(=O)c1ccco1)NNC(=O)c1cccc(Cl)c1	-2%	0%	7%	12%[9.24 µM]	29
Nc1nc2c(ncn2C2OC(COC(=O)c3ccccc3)C(OC(=O)c3ccccc3)C2OC(=O)c2ccccc2)c(=O)[nH]1 (stereo unspecified)	?	21µM*	·	·	·
COc1ccc(/C=N/Nc2cc(C)nc3ccc(Br)cc23)cc1	?	8.2µM*	21µM*	7.3µM*	-101*
CCC(C)(C)C1CCc2nc3ccccc3c(C(=O)OC(C)C(=O)Nc3c(C)n(C)n(-c4ccccc4)c3=O)c2C1 (stereo unspecified)	23µM*	?	-25%	-25%	-22
COc1cc(OC)c(OC)cc1CN1CCOc2ccc(CN3C[C@@H](C)O[C@@H](C)C3)cc2C1	-19%[9.04 µM]	?	·	·	·
COc1cc(-c2nnc(Sc3ccc(C(F)(F)F)cc3[N+](=O)[O-])o2)cc(OC)c1OC	21µM*	23µM*	5%	6%	?
CCCn1c(SCC(=O)NC2CCCCC2)nnc1C1CC1	3%	4%	13%	9%	i
CCOC(=O)C1=C(COC(=O)/C=C/c2ccc(O)c(OC)c2)NC(=O)NC1C (stereo unspecified)	?	?	-5%	-10%	?
Nc1ncnc2c1ncn2[C@@H]1O[C@H](CNC(=O)[C@@H]2CCC(=O)N2)[C@@H](O)[C@H]1O	-2%	-4%	9%	12%	8
Cc1ccc(C)c(NC(=O)c2cc(S(=O)(=O)N3CCCCCC3)ccc2F)c1	16µM*	?	·	·	·
SMILES	DT40 TDP1 CPT	DT40 TDP1 no CPT	HT1080 IDH1KD tx	HT1080-NT tox	IL1B secr inh
CC(=O)NC(C)(c1ccccc1)c1nc(-c2cc(F)cc(F)c2)cs1 (stereo unspecified)	?	?	-11%	-17%	41
C/C(=N\NC(=O)C1CCCN(S(=O)(=O)c2ccccc2)C1)c1ccncc1 (stereo unspecified)	-9%	-16%	-6%	-2%	-7
CCOc1ccccc1CNC(=O)Cn1ccc2cc(S(=O)(=O)N3CCCC3)ccc21	18µM*	23µM*	?	-30%	?
CCOC(=O)C(=O)N/N=C/c1ccc(F)cc1	-6%	-2%	18%	25%	-2
CC(C)(CNC(=O)/C=C/c1ccc(F)cc1)CNC(=O)/C=C/c1ccc(F)cc1	?	?	?	?	-88*
Cc1ccc2c(CC(=O)NC3CCCc4ccccc43)coc2c1 (stereo unspecified)	-29%	?	-18%	-22%	-14
Cc1ccc(-c2csc(N3CCN(c4cc5c(cc4Cl)nc(-c4ccncc4)n5CCN4CCCCC4)CC3)n2)cc1	?	?	-14%	?	-59*
COc1ccc(NC(=O)CSc2ccccc2)cc1S(=O)(=O)N1CCOCC1	-2%	-9%	20%	5%	i
CN(C)CC(C)(O)c1ccc2c(c1)CN(Cc1cn(C)c3ccccc13)CCO2 (stereo unspecified)	-7%[9.04 µM]	21µM*	·	·	·
Cc1occc1-c1nnc(SCC(=O)Nc2nc3ccccc3s2)o1	-1%	-18%	?	1%	0
Cc1nc2cc(-c3ccccc3)nn2c(C)c1CCC(=O)Nc1ccc(F)cc1F	10µM*	12µM*	·	·	·
COc1cccc(-c2nn(-c3ccccc3)cc2CN(C)Cc2ccno2)c1	21µM*	21µM*	-21%	-11%	0
Cn1c(N)c(C(=O)COC(=O)/C=C/c2ccc(Cl)cc2Cl)c(=O)n(C)c1=O	?	16µM*	-1%	2%	-13
COc1cccc(COc2ccc3c(C)cc(=O)oc3c2)c1	-14%	?	-20%	-15%	-29
COC(=O)[C@]12CCCCC=C1N(Cc1ccc(Cl)cc1Cl)C(=O)[C@H](CC(=O)N1CCC(c3ccccc3)CC1)C2	?	?	-6%	-10%	-23
COC(=O)[C@]12CCCCC=C1N(CCc1ccc(OC)c(OC)c1)C(=O)[C@H](CC(=O)NCCc1ccccc1OC)C2	?	18µM*	-13%	-2%	?
C/C(CC(=O)Nc1ccccn1)=N\NC(=O)c1ccccc1O	4.1µM*	16µM*	9.2µM*	21µM*	145
CSc1ncccc1C(=O)OCC(=O)c1[nH]c(C)c(C(C)=O)c1C	18µM*	?	2%	1%[9.24 µM]	0
O=[N+]([O-])c1ccc(O)c(/C=N/Nc2ncnc3c2cnn3-c2ccccc2)c1	3.7µM*	3.7µM*	?	?	202
